BioA inh: M. tuberculosis BioA enzyme inhibitors, primary screen, biochemical, plate reader, single point, HTS | 7,8-diaminopelargonic acid synthase BioA (Mycobacterium tuberculosis) | purified M. tuberculosis BioA enzyme | inhibition, % at 9.99 µM | 360,000 compounds, 0.096% hits | AID 602481, 2012; in the data active means inhibition above about 40%
RecA intein inh: Mtb RecA intein splicing inhibitors, primary screen, biochemical, fluorescence, HTS. Protein RecA (Mycobacterium tuberculosis (strain ATCC 25618 / H37Rv)), P9WHJ3. cell-free RecA intein splicing. 290,000 compounds, 0.75% hits. inhibition, % (no concentration beside the values). AID 2221, 2009; in the data active means inhibition above about 30%
UGM FP inh: M. tuberculosis UGM enzyme inhibitors, primary screen, biochemical, fluorescence polarization, single point; purified UGM, fluorescence polarization probe displacement; 320,000 compounds, 0.06% hits; inhibition, % at 10 µM; in the data active means inhibition above about 10%, passing the limit was not always enough
Rv3671c protease: Rv3671c serine protease inhibitors, primary screen, biochemical, fluorescence polarization, M. tuberculosis H37Rv. 320,000 compounds, 0.048% hits. inhibition, % at 5.96 µM. P9WHR9; in the data active means inhibition above about 38%;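 further: extracellular domain of Rv3671c used as enzyme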
Target sequence (P9WHR9 whole entry, looked up, the tested form may be a part): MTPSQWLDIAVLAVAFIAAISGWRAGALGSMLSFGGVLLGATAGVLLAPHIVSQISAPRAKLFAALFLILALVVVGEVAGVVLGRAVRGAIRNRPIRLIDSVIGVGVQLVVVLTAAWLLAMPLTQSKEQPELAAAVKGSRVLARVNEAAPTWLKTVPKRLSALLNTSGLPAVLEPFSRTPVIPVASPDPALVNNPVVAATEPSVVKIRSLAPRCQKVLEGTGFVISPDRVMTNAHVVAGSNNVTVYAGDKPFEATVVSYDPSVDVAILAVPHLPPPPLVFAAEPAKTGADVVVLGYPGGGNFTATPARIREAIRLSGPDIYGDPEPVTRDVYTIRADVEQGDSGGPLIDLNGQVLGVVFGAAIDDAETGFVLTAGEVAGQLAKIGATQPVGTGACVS
FadD28 binding: inhibitors of FadD28 bisubstrate probe binding, primary screen, biochemical, fluorescence polarization, single point; inhibition, % at 12.5 µM; 360,000 compounds, 0.22% hits; in the data active means inhibition above about 8.5%, passing the limit was not always enough
Yp Topo-I inh: Yersinia pestis topoisomerase I inhibitors, primary screen, biochemical, cleavage product accumulation, plate reader, single point; DNA topoisomerase I (Yersinia pestis CO92); Y. pestis Topo-I cleavage product accumulation; activity, % at 10 µM; 360,000 compounds, 0.064% hits; in the data active means activity above about 50%, passing the limit was not always enough
GFP chromophore: counter-screen: blocks GFP chromophore formation, dose response, counter-screen, biochemical, fluorescence, homogeneous. shares compounds with RecA intein inh. cell-free GFP chromophore formation. EC50, µM. 2,100 compounds, 83% hits; call rule not given here
Numbers stand for hits. Hits are enriched below; roughly 0.82% of the tested compounds scored in any of these assays.

Cc1noc(C)c1COC(=O)Cc1ccc(Br)cc1 was read as RecA intein inh inactive, UGM FP inh inactive, Rv3671c protease inactive, FadD28 binding inactive, Yp Topo-I inh inactive and GFP chromophore inactive.
`CO[C@@H]1[C@@H](OC(N)=O)[C@@H](O)[C@H](Oc2ccc3c(O)c(NC(=O)c4ccc(O)c(CC=C(C)C)c4)c(=O)oc3c2C)OC1(C)C` gave BioA inh inactive, FadD28 binding inactive and Yp Topo-I inh inactive.
CC(C)(C)c1ccc(/C=C(\c2nc3ccccc3[nH]2)S(=O)(=O)c2ccccc2)cc1 was read as BioA inh inactive, RecA intein inh 82.4, UGM FP inh inactive, Rv3671c protease inactive, FadD28 binding inactive, Yp Topo-I inh inactive and GFP chromophore 6.61.
Cc1ccc(CNc2nc(C)nc3sc4c(c23)CCC4)cc1 was read as BioA inh inactive, RecA intein inh inactive, UGM FP inh inactive, Rv3671c protease inactive, FadD28 binding inactive and Yp Topo-I inh inactive.
Screening CCC1CCCCN1S(=O)(=O)c1ccc(NC(=O)c2nc(S(C)(=O)=O)ncc2Cl)cc1 (centres undefined) returned BioA inh inactive, RecA intein inh 96.6, UGM FP inh inactive, Rv3671c protease inactive, FadD28 binding inactive, Yp Topo-I inh inactive and GFP chromophore 1.26.
Screening CCOC(=O)c1oc2nc(CC(C)C)c3c(c2c1N)CCC3 returned BioA inh inactive, RecA intein inh 31.4, UGM FP inh inactive, Rv3671c protease inactive, FadD28 binding inactive, Yp Topo-I inh inactive and GFP chromophore inactive.
`C[C@@H]1CN([C@@H](C)CO)C(=O)c2cccc(NC(=O)Nc3ccc(C(F)(F)F)cc3)c2O[C@H]1CN(C)Cc1ccc(C(=O)O)cc1` gave BioA inh inactive.
For COC(=O)c1ccccc1NC(=O)c1nc(S(=O)(=O)Cc2ccccc2)ncc1Cl the results were BioA inh inactive, RecA intein inh inactive, UGM FP inh inactive, Rv3671c protease inactive, FadD28 binding inactive and Yp Topo-I inh inactive.
O=C(CCl)N(C/C=C/c1ccccc1)c1ccc2c(c1)OCCO2 was read as RecA intein inh 85, UGM FP inh inactive, Rv3671c protease inactive, FadD28 binding inactive, Yp Topo-I inh inactive and GFP chromophore 3.
Cc1ccccc1-c1nn[nH]n1 was read as BioA inh inactive, RecA intein inh inactive, UGM FP inh inactive, Rv3671c protease inactive, FadD28 binding inactive and Yp Topo-I inh inactive.
`O=C(NC1=C(NC2CCS(=O)(=O)C2)C(=O)c2ccccc2C1=O)c1ccccc1` (centres undefined) gave BioA inh inactive, RecA intein inh 84, UGM FP inh inactive, Rv3671c protease inactive, FadD28 binding inactive, Yp Topo-I inh inactive and GFP chromophore 1.
For COC(=O)C[C@H]1CC[C@@H](NS(=O)(=O)c2ccc(OC)cc2)[C@H](CO)O1 the results were BioA inh inactive.
For CC(=O)Nc1ccc2nc(-c3ccccn3)[nH]c2c1 the results were BioA inh inactive, RecA intein inh inactive, UGM FP inh inactive, Rv3671c protease inactive, FadD28 binding inactive and Yp Topo-I inh inactive.
COc1ccc(C2=NN(c3nc(C)cc(C)n3)C(=O)C2)cc1 was read as RecA intein inh 78, UGM FP inh inactive, Rv3671c protease inactive, FadD28 binding inactive, Yp Topo-I inh inactive and GFP chromophore 6.9.
Screening CNC[C@@H]1Oc2ccc(NC(=O)Nc3ccc(OC)cc3)cc2CC(=O)N([C@@H](C)CO)C[C@@H]1C returned BioA inh inactive.
CC(C)c1[nH]nc2c1C(c1cccs1)C(C#N)=C(N)O2 (centres undefined) was read as BioA inh inactive, RecA intein inh 62, UGM FP inh inactive, Rv3671c protease inactive, FadD28 binding inactive, Yp Topo-I inh inactive and GFP chromophore 28.
`COc1ccc(C(C[N+](=O)[O-])c2c(C)[nH]n(-c3ccccc3)c2=O)cc1` (centres undefined) gave BioA inh inactive, RecA intein inh 95.1, UGM FP inh inactive, Rv3671c protease inactive, FadD28 binding inactive, Yp Topo-I inh inactive and GFP chromophore 5.26.
For CC(C)NC(=O)Nc1ccc2c(c1)C(=O)N([C@H](C)CO)C[C@@H](C)[C@@H](CN(C)S(=O)(=O)c1ccccc1)OCCCC[C@H](C)O2 the results were BioA inh inactive.
`C/C(=N/NC(=O)Cc1cc(=O)[nH][nH]1)c1ccc([N+](=O)[O-])cc1` gave RecA intein inh 84, UGM FP inh inactive, Rv3671c protease inactive, FadD28 binding inactive, Yp Topo-I inh inactive and GFP chromophore 7.4.
COC(=O)C[C@]1(C(=O)OC)CN(C#N)N(c2ccc(Cl)cc2)C12c1ccccc1-c1ccccc12 was read as BioA inh inactive, RecA intein inh 74, UGM FP inh inactive, Rv3671c protease inactive, FadD28 binding inactive, Yp Topo-I inh inactive and GFP chromophore 4.7.
`Cc1[nH][nH]c(=O)c1C(c1ccc(-c2ccc(F)cc2)o1)c1c(C)[nH][nH]c1=O` gave RecA intein inh 97, UGM FP inh inactive, Rv3671c protease inactive, FadD28 binding inactive, Yp Topo-I inh inactive and GFP chromophore 0.58.
Cc1ccccc1NC(=O)C(=Cc1ccc(C(=O)O)cc1)C(=O)Nc1ccccc1C was read as RecA intein inh 68, FadD28 binding inactive, Yp Topo-I inh inactive and GFP chromophore 16.
O=C(NC1CCC1)[C@H]1[C@H](CO)[C@H]2Cn3c(ccc(/C=C/c4ccccc4)c3=O)[C@H]2N1Cc1cncnc1 was read as BioA inh inactive.
CS/C(=C/[N+](=O)[O-])Nc1cccc2c1C(C)CC2(C)C (centres undefined) was read as RecA intein inh 67, UGM FP inh inactive, Rv3671c protease inactive, FadD28 binding inactive, Yp Topo-I inh inactive and GFP chromophore 38.
Screening Fc1ccc(Nc2nc(Oc3ccccc3F)nc(N3CCCC3)n2)cc1 returned BioA inh inactive, RecA intein inh inactive, UGM FP inh inactive, Rv3671c protease inactive, FadD28 binding inactive, Yp Topo-I inh inactive and GFP chromophore 12.
`[O-]/C(=C(\C(=S)Nc1cccc2ccccc12)[n+]1ccccc1)c1ccc(OC(F)F)cc1` gave FadD28 binding inactive and Yp Topo-I inh inactive.
`COc1ccc(/C=C2/SC(=S)N(CCCC(=O)Nc3ccc(O)cc3)C2=O)cc1` gave BioA inh inactive, RecA intein inh inactive, UGM FP inh inactive, Rv3671c protease inactive, FadD28 binding inactive and Yp Topo-I inh inactive.
For N#Cc1cc(-c2ccccc2)nc(Oc2ccccc2)n1 the results were RecA intein inh 60, UGM FP inh inactive, Rv3671c protease inactive, FadD28 binding inactive, Yp Topo-I inh inactive and GFP chromophore 33.
O=C(C[C@H]1CC[C@H](NC(=O)C2CCOCC2)[C@H](CO)O1)Nc1nccs1 was read as BioA inh inactive.
